{
  "source": "PubChem BioAssay AID1159580",
  "about": "(chemical genetic matrix, 2015)",
  "assay": "chemical genetic growth profiling, strain panel (AID 1159580);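 also: tested at 20 µM; growth read once vehicle control cultures reached saturation at 30 °C; 1 = growth at the plate median or of vehicle wells; lower values mean less growth of the strain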",
  "details": "S. cerevisiae deletion strains, growth OD",
  "note": "Screen size: about 5,500 compounds; about 2,000 (36%) were called active. Inconclusive results (about 18%) are left out. The list shows a part of the results. Unmarked numbers belong to inactive results. Rule as the data show it: active = normalized growth mostly below about 0.91 (no sharp cut-off); inconclusive = no clear call, values can overlap the other calls; inactive = mostly above about 0.92.",
  "data": [
    {"smiles": "COC(=O)c1cc(I)c(OC(C)=O)c(I)c1", "values": [
      {"measurement": "normalized growth", "setting": "locus YAR019C, strain CDC15, stronger effect = lower value", "value": 0.952},
      {"measurement": "normalized growth", "setting": "locus YBL105C, strain PKC1, stronger effect = lower value", "value": 0.958},
      {"measurement": "normalized growth", "setting": "locus YBR135W, strain CKS1, stronger effect = lower value", "value": 0.944},
      {"measurement": "normalized growth", "setting": "locus YBR136W, strain MEC1, stronger effect = lower value", "value": 0.958},
      {"measurement": "normalized growth", "setting": "locus YBR160W, strain CDC28, stronger effect = lower value", "value": 0.959},
      {"measurement": "normalized growth", "setting": "locus YDL017W, strain CDC7, stronger effect = lower value", "value": 0.961},
      {"measurement": "normalized growth", "setting": "locus YDL028C, strain MPS1, stronger effect = lower value", "value": 0.961},
      {"measurement": "normalized growth", "setting": "locus YDL101C, strain DUN1, stronger effect = lower value", "value": 0.935},
      {"measurement": "normalized growth", "setting": "locus YDL108W, strain KIN28, stronger effect = lower value", "value": 0.955},
      {"measurement": "normalized growth", "setting": "locus YDL132W, strain cdc53, stronger effect = lower value", "value": 0.939},
      {"measurement": "normalized growth", "setting": "locus YDL214C, strain PRR2, stronger effect = lower value", "value": 0.929},
      {"measurement": "normalized growth", "setting": "locus YDR052C, strain DBF4, stronger effect = lower value", "value": 0.967},
      {"measurement": "normalized growth", "setting": "locus YDR054C, strain cdc34, stronger effect = lower value", "value": 0.939},
      {"measurement": "normalized growth", "setting": "locus YDR226W, strain ADK1, stronger effect = lower value", "value": 0.951},
      {"measurement": "normalized growth", "setting": "locus YDR477W, strain SNF1, stronger effect = lower value", "value": 0.955},
      {"measurement": "normalized growth", "setting": "locus YER123W, strain YCK3, stronger effect = lower value", "value": 0.905},
      {"measurement": "normalized growth", "setting": "locus YER133W, strain GLC7, stronger effect = lower value", "value": 0.945},
      {"measurement": "normalized growth", "setting": "locus YFL009W, strain cdc4, stronger effect = lower value", "value": 0.952},
      {"measurement": "normalized growth", "setting": "locus YFL029C, strain CAK1, stronger effect = lower value", "value": 0.947},
      {"measurement": "normalized growth", "setting": "locus YFR003C, strain YPI1, stronger effect = lower value", "value": 0.956},
      {"measurement": "normalized growth", "setting": "locus YFR019W, strain FAB1, stronger effect = lower value", "value": 0.94},
      {"measurement": "normalized growth", "setting": "locus YFR028C, strain CDC14, stronger effect = lower value", "value": 0.95},
      {"measurement": "normalized growth", "setting": "locus YGR040W, strain KSS1, stronger effect = lower value", "value": 0.953},
      {"measurement": "normalized growth", "setting": "locus YGR052W, strain FMP48, stronger effect = lower value", "value": 0.967},
      {"measurement": "normalized growth", "setting": "locus YGR092W, strain DBF2, stronger effect = lower value", "value": 0.9},
      {"measurement": "normalized growth", "setting": "locus YHR030C, strain SLT2, stronger effect = lower value", "value": 0.916},
      {"measurement": "normalized growth", "setting": "locus YHR079C, strain IRE1, stronger effect = lower value", "value": 0.973},
      {"measurement": "normalized growth", "setting": "locus YHR082C, strain KSP1, stronger effect = lower value", "value": 0.98},
      {"measurement": "normalized growth", "setting": "locus YHR205W, strain SCH9, stronger effect = lower value", "value": 0.864},
      {"measurement": "normalized growth", "setting": "locus YIL147C, strain SLN1, stronger effect = lower value", "value": 0.966},
      {"measurement": "normalized growth", "setting": "locus YJL095W, strain BCK1, stronger effect = lower value", "value": 0.934},
      {"measurement": "normalized growth", "setting": "locus YJL128C, strain PBS2, stronger effect = lower value", "value": 0.856},
      {"measurement": "normalized growth", "setting": "locus YJL157C, strain FAR1, stronger effect = lower value", "value": 0.945},
      {"measurement": "normalized growth", "setting": "locus YJR016C, strain ILV3, stronger effect = lower value", "value": 0.959},
      {"measurement": "normalized growth", "setting": "locus YJR066W, strain TOR1 (second series), stronger effect = lower value", "value": 0.943},
      {"measurement": "normalized growth", "setting": "locus YJR066W, strain TOR1, stronger effect = lower value", "value": 1.01},
      {"measurement": "normalized growth", "setting": "locus YKL048C, strain ELM1, stronger effect = lower value", "value": 0.913},
      {"measurement": "normalized growth", "setting": "locus YKL067W, strain YNK1, stronger effect = lower value", "value": 0.91},
      {"measurement": "normalized growth", "setting": "locus YKL101W, strain HSL1, stronger effect = lower value", "value": 0.902},
      {"measurement": "normalized growth", "setting": "locus YKL193C, strain SDS22, stronger effect = lower value", "value": 0.942},
      {"measurement": "normalized growth", "setting": "locus YKL203C, strain TOR2, stronger effect = lower value", "value": 1.02},
      {"measurement": "normalized growth", "setting": "locus YLR113W, strain HOG1, stronger effect = lower value", "value": "0.745 (active)"},
      {"measurement": "normalized growth", "setting": "locus YLR133W, strain CKI1, stronger effect = lower value", "value": 0.949},
      {"measurement": "normalized growth", "setting": "locus YLR403W, strain SFP1, stronger effect = lower value", "value": 0.935},
      {"measurement": "normalized growth", "setting": "locus YML070W, strain DAK1, stronger effect = lower value", "value": 0.897},
      {"measurement": "normalized growth", "setting": "locus YMR001C, strain CDC5, stronger effect = lower value", "value": 0.947},
      {"measurement": "normalized growth", "setting": "locus YMR205C, strain PFK2 (second series), stronger effect = lower value", "value": 0.925},
      {"measurement": "normalized growth", "setting": "locus YMR277W, strain FCP1, stronger effect = lower value", "value": 0.948},
      {"measurement": "normalized growth", "setting": "locus YNL006W, strain LST8, stronger effect = lower value", "value": 0.951},
      {"measurement": "normalized growth", "setting": "locus YNL020C, strain ARK1, stronger effect = lower value", "value": 0.939},
      {"measurement": "normalized growth", "setting": "locus YNL161W, strain CBK1, stronger effect = lower value", "value": 0.961},
      {"measurement": "normalized growth", "setting": "locus YNL183C, strain NPR1, stronger effect = lower value", "value": 0.958},
      {"measurement": "normalized growth", "setting": "locus YNL207W, strain RIO2, stronger effect = lower value", "value": 0.957},
      {"measurement": "normalized growth", "setting": "locus YNL222W, strain SSU72, stronger effect = lower value", "value": 0.94},
      {"measurement": "normalized growth", "setting": "locus YNL307C, strain MCK1 (second series), stronger effect = lower value", "value": 0.918},
      {"measurement": "normalized growth", "setting": "locus YOL078W, strain AVO1, stronger effect = lower value", "value": 0.952},
      {"measurement": "normalized growth", "setting": "locus YOL136C, strain PFK27, stronger effect = lower value", "value": 0.926},
      {"measurement": "normalized growth", "setting": "locus YOR061W, strain CKA2, stronger effect = lower value", "value": 0.937},
      {"measurement": "normalized growth", "setting": "locus YOR119C, strain RIO1, stronger effect = lower value", "value": 0.991},
      {"measurement": "normalized growth", "setting": "locus YOR231W, strain MKK1, stronger effect = lower value", "value": 0.942},
      {"measurement": "normalized growth", "setting": "locus YOR329C, strain SCD5, stronger effect = lower value", "value": 0.963},
      {"measurement": "normalized growth", "setting": "locus YPL031C, strain PHO85, stronger effect = lower value", "value": 0.949},
      {"measurement": "normalized growth", "setting": "locus YPL153C, strain RAD53, stronger effect = lower value", "value": 0.936},
      {"measurement": "normalized growth", "setting": "locus YPL204W, strain HRR25, stronger effect = lower value", "value": 0.946},
      {"measurement": "normalized growth", "setting": "locus YPL209C, strain IPL1, stronger effect = lower value", "value": 0.95},
      {"measurement": "normalized growth", "setting": "locus YPL256C, strain CLN2, stronger effect = lower value", "value": 0.898},
      {"measurement": "normalized growth", "setting": "locus YPR025C, strain CCL1, stronger effect = lower value", "value": 0.953},
      {"measurement": "normalized growth", "setting": "locus YPR106W, strain ISR1, stronger effect = lower value", "value": 0.92},
      {"measurement": "normalized growth", "setting": "locus YPR111W, strain DBF20, stronger effect = lower value", "value": 0.926},
      {"measurement": "normalized growth", "setting": "strain NNK1, stronger effect = lower value", "value": 0.921},
      {"measurement": "normalized growth", "setting": "strain TSCII, stronger effect = lower value", "value": 0.948}
    ]}
  ]
}
